LYPLA1 counter = blocks human lysophospholipase 1, a PME1 counter-screen. O75608. recombinant LYPLA1, FP-Rh probe fluorescence polarization. inhibition, % at 5.9 µM. 320,000 compounds, 0.16% hits. AID 2174;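 active = inhibition above the mean of all tested compounds plus 3 SD, set per campaign, cut at about 14% in these data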;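 note: inhibitors block serine hydrolase probe labeling of LYPLA1 so polarization falls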
LYPLA2 inh = counter-screen for PME1 inhibitors: inhibitors of human LYPLA2; inhibition, % at 5.9 µM; AID 2177; 320,000 compounds, 0.38% hits; O95372; recombinant LYPLA2, FP-Rh probe fluorescence polarization;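 active = inhibition above the screen-wide mean plus 3 SD, limit set per campaign, cut at about 26% in these data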
PP1 counter = PP1-alpha (human) inhibition in PP5 counter-screen | P62136 | purified PP1alpha, OMFP fluorescence | inhibition, % at 6.7 µM | 320,000 compounds, 0.9% hits | AID 2235;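 active = inhibition above the mean inhibition of all tested compounds plus 3 SD, computed separately for each screening campaign, cut at about 15% in these data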
PME-1 inh = PME-1 (human) inhibition | Q9Y570 | recombinant PME-1, FP-Rh probe fluorescence polarization | inhibition, % at 5.9 µM | 320,000 compounds, 0.53% hits | AID 2130;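 active = inhibition above the campaign mean of all compounds plus 3 SD, cut at about 26% in these data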;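 note: competitive labeling of PME-1 active site by serine hydrolase directed probe; inhibitors block probe labeling so polarization falls and inhibition rises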
PP5 inh = PP5 (human) phosphatase inhibition; P53041; purified PP5c, OMFP substrate fluorescence; inhibition, % at 6.7 µM; 320,000 compounds, 0.18% hits;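 active = inhibition above the campaign's mean inhibition across all tested compounds plus 3 SD, cut at about 9.5% in these data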
Target sequence (P53041 whole entry, looked up): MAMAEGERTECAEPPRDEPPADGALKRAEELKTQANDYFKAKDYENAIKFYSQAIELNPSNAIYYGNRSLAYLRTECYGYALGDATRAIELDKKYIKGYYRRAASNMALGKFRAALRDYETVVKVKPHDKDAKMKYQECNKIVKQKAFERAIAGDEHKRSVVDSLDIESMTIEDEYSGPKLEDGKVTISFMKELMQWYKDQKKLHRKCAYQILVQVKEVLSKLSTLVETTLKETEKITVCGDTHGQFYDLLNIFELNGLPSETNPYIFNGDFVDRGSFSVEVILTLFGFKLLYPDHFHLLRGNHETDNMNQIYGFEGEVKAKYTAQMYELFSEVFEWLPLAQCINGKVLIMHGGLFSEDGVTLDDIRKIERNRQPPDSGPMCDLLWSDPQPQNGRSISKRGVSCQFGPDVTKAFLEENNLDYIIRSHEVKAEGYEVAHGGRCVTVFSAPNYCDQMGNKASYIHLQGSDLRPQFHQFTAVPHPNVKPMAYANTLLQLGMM
Fam108B counter = Fam108B inhibition, counter-screen for RBBP9 inhibitors; recombinant Fam108B, FP-Rh probe fluorescence polarization; inhibition, % at 9.51 µM; 300,000 compounds, 0.33% hits;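 active = inhibition above the screen mean inhibition plus 3 SD, computed separately per campaign, cut at about 18% in these data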;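 note: inhibitors lower polarization as less probe binds the enzyme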
PP1 confirm = human PP1 phosphatase inhibition, confirmation. 1,900 compounds, 52% hits. AID 2358. inhibition, % at 6.7 µM. shares compounds with PP1 counter. purified PP1alpha, OMFP substrate fluorescence;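 active = mean PP1 inhibition above a set limit taken from the earlier primary screen, cut at about 15% in these data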
PP5 inh counter = inhibits human PP5 phosphatase in PP1 counter-screen; shares compounds with PP1 counter; AID 2360; inhibition, % at 6.7 µM; purified PP5c, OMFP fluorescence; 1,900 compounds, 4% hits;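 active = mean PP5 inhibition over triplicate wells above about 9.5% taken from the earlier PP1 screen, limit read from the data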
Numbers stand for hits; . = inactive; / = no result given. Hits are enriched below; roughly 1.8% of the tested compounds scored in any of these assays.

SMILES	LYPLA1 counter	LYPLA2 inh	PP1 counter	PME-1 inh	PP5 inh	Fam108B counter	PP1 confirm	PP5 inh counter
Cc1cccc(CSc2ccc3nnc(-c4ccccn4)n3n2)c1	.	.	19	.	.	.	.	.
CCCOc1ccc(C(C)=O)cc1CSc1nc(O)cc(=O)[nH]1	.	.	19	.	.	.	.	.
CC(/C=C1\SC(=S)N(CCC(=O)Nc2ccccc2O)C1=O)=C\c1ccccc1	.	.	.	.	.	.	/	/
CCc1ccccc1OCC(=O)Nc1nc(-c2cccnc2)cs1	.	.	44.8	.	10.1	.	44.0	.
Cc1cc(C)c2nc(N3C(=O)C(O)=C(C(=O)c4ccco4)C3c3ccco3)sc2c1 (stereo unspecified)	.	.	32	.	.	.	31	.
CN(C(=O)CC1C(=O)NCCN1Cc1ccc(F)c(F)c1)C1CCCCC1 (stereo unspecified)	.	.	.	.	.	.	/	/
CCN(CC)CCNC(=O)C(=O)Nc1cc2c3c(c1)CCN3C(=O)CC2	.	.	18	.	.	.	.	.
CCOC(=O)c1sc(N2C(=O)C(O)=C(C(=O)c3ccco3)C2c2ccco2)nc1C (stereo unspecified)	.	.	18	.	.	.	.	.
CCCn1c(O)c(N=NC(=O)c2cccnc2)c2cc(Br)ccc21	.	.	.	.	.	.	/	/
Nc1[nH]n2c(=O)c3c(nc2c1N=Nc1ccccc1)CCCC3	.	.	20	.	.	.	21	.
Cc1ccc(-n2c(O)c(/C=N/NC(=O)C3COc4ccccc4O3)c3ccccc3c2=O)cc1 (stereo unspecified)	.	.	19.0	.	.	.	27.3	.
COc1ccc2nc(N(Cc3ccccc3)C(=O)CCNC(C)=O)sc2c1	.	.	.	.	.	.	/	/
O=C(OCc1nnc(-c2ccccc2)o1)c1cc([N+](=O)[O-])ccc1Cl	.	.	.	.	.	.	/	/
CC(=O)C1=C(O)C(=O)N(c2ccc(Br)cc2)C1c1cccc([N+](=O)[O-])c1 (stereo unspecified)	.	.	.	.	.	.	/	/
Cc1cc(-c2csc(NC(=O)C3=COCCO3)n2)c(C)n1C	.	.	.	.	.	.	/	/
O=C(CCNc1ccc(Cc2ccncc2)cc1)c1ccc([N+](=O)[O-])cc1	.	.	18	.	.	.	.	.
c1ccc(-c2nnc(-c3ccccn3)nc2NC2CCCCC2)cc1	.	.	21	.	.	.	.	.
O=C(Nc1nc(-c2ccccn2)cs1)C1CC(=O)N(c2ccc3c(c2)OCCO3)C1 (stereo unspecified)	.	.	45	.	.	.	55	.
CCCCN1C(=O)Cc2c1nc(N)c1c(N)nc(N(CCC)CCC)c(C#N)c21	.	.	16	.	15	.	.	.
COC(=O)N1C(=O)[C@@](c2ccccc2)(C2CCCC2)N1C(=O)OC	.	.	.	.	.	.	/	/
O=C(N/N=C/c1ccc(O)cc1O)c1ccc(NC(=O)C2CCCCC2)cc1	.	.	50.0	.	.	.	36.2	.
COc1ccc(CN2CCNC(=O)C2CC(=O)NCC2CCOCC2)c(F)c1 (stereo unspecified)	.	.	.	.	.	.	/	/
Cc1ccc2nc(N3C(=O)C(O)=C(C(=O)c4ccco4)C3c3cccs3)sc2c1 (stereo unspecified)	.	.	28	.	.	.	28	.
O=C(CNc1cccc2ccccc12)N/N=C/c1ccc(C(=O)O)cc1	.	.	.	.	.	.	/	/
CCOc1ccc2nc(N3C(=O)C(O)=C(C(=O)c4ccco4)C3c3ccco3)sc2c1 (stereo unspecified)	.	.	.	.	.	/	/	/
SMILES	LYPLA1 counter	LYPLA2 inh	PP1 counter	PME-1 inh	PP5 inh	Fam108B counter	PP1 confirm	PP5 inh counter
Cn1c(SCC(=O)Nc2ccc3cn[nH]c3c2)nnc1-c1cnccn1	.	.	.	.	.	.	/	/
O=C(CCNC(=O)c1ccc(Cl)cc1)Nc1ccc(S(=O)(=O)N2CCOCC2)cc1	.	.	.	.	.	/	/	/
CC1CN(C(=S)NC2CCCC2)CC(C)O1 (stereo unspecified)	.	.	.	.	.	.	/	/
Cc1ccccc1NC(=O)CN(C)S(=O)(=O)c1cccs1	.	.	.	.	.	.	/	/
O=C(CCN1C(=O)/C(=C/C=C/c2ccccc2)SC1=S)Nc1cccnc1	.	.	19.9	.	.	.	.	.
O=C(Nc1nc(-c2ccncc2)cs1)c1ccco1	.	.	.	.	.	.	/	/
O=C(CSc1n[nH]c(-c2cccs2)n1)NCCc1ccccc1	.	.	.	.	.	.	/	/
CC(C)C[C@H](NC(=O)c1[nH]cnc1C(=O)N[C@@H](C)c1ccccc1)C(=O)OCc1ccccc1	.	.	18.3	.	12.4	.	.	.
O=C(CSc1nnc2c(n1)[nH]c1ccccc12)NCc1ccccc1F	.	.	22.5	.	.	.	.	.
Cc1cc(C(=O)OCC(=O)N(C)c2c(N)n(Cc3ccccc3)c(=O)[nH]c2=O)c(C)n1-c1ccccc1	.	.	20.5	.	.	/	.	.
C=C(C)CN(CC)c1nc(N)c2c(N)nc3c(c2c1C#N)CC(=O)N3C12CC3CC(CC(C3)C1)C2	.	.	19	.	.	.	.	.
O=C(N/N=C/c1c(O)n(-c2ccccc2Cl)c(=O)c2ccccc12)C1COc2ccccc2O1 (stereo unspecified)	.	.	19.1	.	.	.	22.7	.
Cc1ccc(C)c(N2CCN(C(=O)c3ccc4nc(-c5ccco5)c(-c5ccco5)nc4c3)CC2)c1	.	.	19.4	.	.	.	.	.
O=S(=O)(Nc1ccc(Br)cn1)c1ccc2ccccc2c1	.	.	.	.	.	.	/	/
CN(C)CCCN(C(=O)c1cc(-c2cccs2)nc2ccccc12)c1nc2c(F)cccc2s1	.	.	.	.	.	.	/	/
O=C1CCC(C(=O)OCc2nnc(-c3ccccc3)o2)=NN1	.	.	.	.	.	.	/	/
CC(C)C(NC(=O)c1ccco1)C(=O)NCc1ccc(C(=O)O)cc1 (stereo unspecified)	.	.	.	.	.	.	/	/
COc1cccc(=O)c2c(C)n(CC(=O)c3ccccc3)c(C)c12	.	.	23.0	.	.	.	.	.
CCOC(=O)c1[nH]c(C)c(C(=O)N2CCN(c3ccc(OC)cc3)CC2)c1C	.	.	.	.	.	.	/	/
CC1CCC(NCCNC(=O)c2ccco2)CC1 (stereo unspecified)	.	.	.	.	.	.	/	/
Cc1cccc(/C=N/NC(=O)c2cc(-c3cccnc3)nc3ccccc23)c1	.	.	77.7	.	.	.	.	.
O=C(CCN1C(=O)/C(=C/C=C/c2ccccc2)SC1=S)Nc1ccccn1	.	.	.	.	.	.	/	/
